# Results filed as inconclusive are left out. A call without a number means that no potency is given here. The source made the active and inactive calls. Calls follow the shape of the dose curve; as a rule, active = well fitted inhibition curve with a large enough effect; inconclusive = small, poorly fitted or top-dose-only effect; inactive = flat fitted curve, though single readings scatter.
# Target: Calcium and integrin-binding protein 1 (Homo sapiens) (UniProt Q99828)
# Test: Primary qHTS for Identification of Calcium Integrin Binding Protein 1 (CIB1) Competitor (AID 1508620);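 also: GST tagged CIB1 binding a fluorescein labelled alphaIIb integrin peptide tracer; top concentration of the series differs between compounds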
# Settings: CIB1-GST / FITC-alphaIIb peptide fluorescence polarization; series mostly up to 114 µM
# Procedure, shortened: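 CIB1-GST (1 uM final) and compound incubated 15 min at room temperature before adding FITC-alphaIIb peptide tracer (100 nM final). Competition for binding read by fluorescence polarization (ex 480, em 540) after another 15 min at room temperature.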
# Calcium and integrin-binding protein 1 (Homo sapiens), sequence (Q99828 whole entry, looked up): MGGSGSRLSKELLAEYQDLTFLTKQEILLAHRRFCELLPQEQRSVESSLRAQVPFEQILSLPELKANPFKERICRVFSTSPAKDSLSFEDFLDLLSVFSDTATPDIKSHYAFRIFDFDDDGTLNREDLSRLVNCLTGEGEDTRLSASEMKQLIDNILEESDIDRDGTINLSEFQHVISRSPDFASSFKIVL
row,SMILES,Potency
1,C[C@H]1CN(S(=O)(=O)c2ccc3c(c2)OCCO3)CCN1S(=O)(=O)c1c(F)cccc1F,inactive
2,COc1cccc(C2c3c(ncn(-c4ccc(F)cc4)c3=N)Oc3ccc4ccccc4c32)c1 (stereo not given),inactive
3,Cc1cnc(-c2ccccc2C(C)C)nc1NCc1ccc(-c2cccc(S(N)(=O)=O)c2)cc1,inactive
4,Fc1ccc(Nc2nc(-c3ccnc(N4CCCCC4)c3)nc3ccccc23)cc1F,inactive
5,O=S1(=O)N=C(Oc2ccccc2-c2ccccc2)c2ccccc21,inactive
6,O=S(=O)(c1ccc2c(c1)OCCO2)N1CCCN(S(=O)(=O)c2c(F)cccc2F)CC1,inactive
7,Cc1cccc(-n2cnc3cc(C(=O)N4CCC(C(F)(F)F)CC4)ccc32)c1,inactive
8,COc1ccc(C2c3c(ncn(CCCc4ccccc4)c3=N)Oc3ccc4ccccc4c32)cc1OC (stereo not given),inactive
9,Cc1sc(NC(=O)Cc2ccc3c(c2)OCO3)nc1-c1ccc2c(c1)CCN2C(=O)c1ccccc1Cl,inactive
10,O=C(Cn1nc(-c2ccccc2)ccc1=O)NCCc1ccccc1,inactive
11,COc1ccc(C2N=C(Nc3nc4ccccc4o3)NC3=C2C(=O)CCC3)cc1 (stereo not given),inactive
12,O=C(COC(=O)CNC(=O)c1ccccc1)Nc1cc(C(F)(F)F)ccc1Cl,inactive
13,Cc1cc(C=CC#N)cc(C)c1Nc1nc(Nc2ccc3c(c2)CCC3)c2[nH]cnc2n1,inactive
14,Cc1nc2ccc(Nc3nc(Nc4c(C)cc(C=CC#N)cc4C)nc4nc[nH]c34)cc2s1,inactive
15,COc1ccc(C(=O)NCC(=O)OC(C(=O)Nc2cc(C(F)(F)F)ccc2Cl)c2ccccc2)cc1OC (stereo not given),inactive
16,O=C(CNC(=O)c1ccc2n[nH]nc2c1)OC(C(=O)Nc1cc(C(F)(F)F)ccc1Cl)c1ccccc1 (stereo not given),inactive
17,COc1cccc(C2=Nn3c(nnc3-c3cc(OC)cc(OC)c3)SC2)c1,inactive
18,CCC(=O)NC(c1cccs1)c1cc([N+](=O)[O-])c2cccnc2c1OC (stereo not given),inactive
19,CN(CC(=O)Nc1ccc(N2CCOCC2)cc1)Cc1cccc2ccccc12,inactive
20,COc1ccc(NC(=O)CSc2nnc(-c3cccc(S(=O)(=O)N4CCCC4)c3)n2-c2ccccc2)cc1,inactive

row,SMILES,Potency
1,COc1ccccc1C1=Nn2c(nnc2-c2ccccc2OC)SC1,inactive
2,OC(c1ccccc1)(c1ccccc1)c1cnc2ccccn12,inactive
3,Nc1ccc(S(=O)(=O)Nc2cccc3cccnc23)cc1,inactive
4,Cc1cc2c(s1)c1cnn(Cc3c(F)ccc(Cl)c3F)c(=O)c1n2C,inactive
5,Cc1ccc(/C=C/C(=O)Nc2cccc([S+](=O)([O-])Nc3ccccc3F)c2)cc1,inactive
6,CC(C)c1ccccc1-c1ncc(F)c(NCc2ccc(-n3ccnn3)cc2)n1,inactive
7,Cc1ccc(-c2nc3ccccc3s2)cc1NC(=O)c1ccc(-c2cccc(Cl)c2)o1,inactive
8,CC(=O)NC1CCN(c2nc(-c3ccc(Br)cc3)cs2)CC1,inactive
9,O=C(OCC#CCSc1nnc(-c2cccc3ccccc23)s1)c1cccs1,inactive
10,CN1CCN(c2cc(-c3nc(Nc4ccc(F)c(F)c4)c4ccccc4n3)ccn2)CC1,inactive
11,O=C(O)c1ccc(O)c2ncc(N3CCCCC3)cc12,inactive
12,Cc1ccc(S(=O)(=O)Nc2cccc3ccc(C)nc23)cc1,inactive
13,Cc1ccc(-c2nc3ccccc3[nH]2)cc1NC(=O)c1ccc(-c2cccc(Cl)c2)o1,inactive
14,Cc1ccc(NC(=O)c2ccc3c(c2)CCC(=O)N3)cc1C,inactive
15,CC(=O)N1CCN(c2ccc(NCc3ccc(Br)o3)cc2)CC1,inactive
16,Cc1cc2c(s1)c1cnn(Cc3c(F)cccc3F)c(=O)c1n2C,inactive
17,Cc1ccc(CNc2ccc(N3CCN(C(=O)OC(C)(C)C)CC3=O)cc2)cc1,inactive
18,Cc1ccc(OCCn2c(CCNC(=O)c3ccccn3)nc3ccccc32)cc1,inactive
19,c1cc2c(cc1CNc1ccc(N3CCOCC3)cc1)OCO2,inactive
20,COc1ccc(C2Nc3ccccc3C(=O)N2Cc2ccc(C(F)(F)F)o2)cc1COc1c(C)cccc1C (stereo not given),inactive
